Records with an inconclusive call do not appear. Active and inactive are the calls of the source. Unless noted, the call rests on the fitted dose curve; in most records, active means well fitted curve in the direction sought with a large enough effect in the repeat runs; inconclusive means weak or mixed curves; inactive means no such curve, though single readings can be large; an effect the other way counts as inactive or inconclusive.
Legend:
[1] = target: Estrogen receptor (Homo sapiens) (UniProt P03372); experiment: qHTS assay to identify small molecule antagonists of the estrogen receptor alpha (ER-alpha) signaling pathway using the BG1 cell line in the presence of 0.1 nM 17-beta-estradiol (AID 1259244); further: nearly all actives have a fitted effect of over 50% in size
Sequence of Estrogen receptor (Homo sapiens) (P03372 whole entry, looked up): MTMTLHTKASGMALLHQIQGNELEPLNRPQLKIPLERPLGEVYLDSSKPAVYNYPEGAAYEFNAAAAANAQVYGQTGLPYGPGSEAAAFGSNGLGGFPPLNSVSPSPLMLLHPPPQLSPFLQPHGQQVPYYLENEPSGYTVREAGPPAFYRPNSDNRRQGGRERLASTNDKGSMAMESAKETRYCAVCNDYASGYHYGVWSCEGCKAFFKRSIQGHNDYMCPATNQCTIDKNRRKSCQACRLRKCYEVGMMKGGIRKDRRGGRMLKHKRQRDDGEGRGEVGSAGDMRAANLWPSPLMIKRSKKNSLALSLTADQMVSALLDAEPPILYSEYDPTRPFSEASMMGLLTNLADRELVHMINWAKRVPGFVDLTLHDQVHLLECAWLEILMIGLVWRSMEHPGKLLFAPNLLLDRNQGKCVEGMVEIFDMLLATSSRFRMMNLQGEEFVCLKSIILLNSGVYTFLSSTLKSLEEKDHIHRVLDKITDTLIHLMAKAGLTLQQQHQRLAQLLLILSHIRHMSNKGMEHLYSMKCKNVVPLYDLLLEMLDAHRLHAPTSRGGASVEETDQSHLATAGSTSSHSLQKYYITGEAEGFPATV
Summary of the method: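 Antagonist mode: compounds in DMSO are pinned onto VM7Luc4E2 reporter cells, 0.1 nM final 17beta-estradiol is added, and after 22 h at 37C luciferase luminescence is measured with ONE-Glo.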

[2] = qHTS assay to identify small molecule HDAC inhibitors (AID 1259364);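 further: wild-type HCT-116 cells with endogenous class I/II HDAC activity; top concentration of the series differs between compounds; nearly all actives have a fitted effect of over 45% in size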
Summary of the method: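 Cells (HCT-116, wild type) are seeded at 1,500 per well, incubated overnight, treated with compound in DMSO for 2 hr, then developed with HDAC-Glo I/II reagent for 30 min at room temperature.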

[3] = qHTS assay to identify small molecule HDAC inhibitors - cell viability counter screen (AID 1259365); further: series mostly up to about 92 µM; nearly all actives have a fitted effect of over 50% in size
Summary of the method: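 Cytotoxicity was gauged in wild-type HCT-116 cells after a brief 2hr treatment with DMSO-dissolved compounds at 37C and 5% CO2, using CellTiter-Glo luminescence developed for 30min at room temperature.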

[4] = qHTS assay to identify small molecule antagonists of the sonic hedgehog signaling (Shh) pathway - cell viability counter screen (AID 1259367); further: nearly all actives have a fitted effect of over 55% in size
Summary of the method: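 Tox21 library chemicals were tested on a Gli1-Luc NIH/3T3 clone (2,000 cells/well) stimulated by conditioned medium; viability was quantified as fluorescence from CellTiter-Fluor reagent added at 23 hr.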

[5] = qHTS assay to identify small molecule agonists of the sonic hedgehog signaling (Shh) pathway (AID 1259368; calls by dose curve;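 further: NIH/3T3-derived 3T3Gli1-Luc cells carrying a stable Gli1-driven firefly luciferase reporter; series mostly up to about 92 µM; nearly all actives have a fitted effect of over 15% in size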)
Summary of the method: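 Cells of a mouse NIH/3T3 clone stably expressing luciferase under the Gli1 transcriptional response element are exposed to test chemicals for 24 hr at 37 C. Pathway activation is detected as a rise in luminescence.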

[6] = qHTS assay to identify small molecule antagonists of the sonic hedgehog signaling (Shh) pathway (AID 1259369; calls by dose curve; further: nearly all actives have a fitted effect of over 45% in size)
Summary of the method: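 Cells are plated and held 4hr at 37 C, compounds (DMSO) are pinned in, conditioned medium is added to stimulate the pathway, and after 24hr luciferase reagent is added for 30min before luminescence is read.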

[7] = qHTS assay to identify small molecule agonists of the androgen receptor (AR) signaling pathway in the presence of an antagonist - cell viability counter screen (AID 1259379);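 further: MDA-kb2 human breast cancer cells carrying an MMTV luciferase reporter; series mostly up to about 92 µM; nearly all actives have a fitted effect of over 25% in size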
Summary of the method: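 Cytotoxicity is assessed by CellTiter-Fluor in MDA-kb2 cells carrying an MMTV-driven luciferase reporter. Cells receive 3.0uM nilutamide plus compounds at 15 concentrations and incubate 16 hr at 37C without CO2 before fluorescence reading.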

[8] = qHTS assay to identify small molecule agonists of the estrogen receptor beta (ER-beta) signaling pathway - cell viability counter screen (AID 1259380); further: nearly all actives have a fitted effect of over 30% in size
Summary of the method: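 Cytotoxicity is measured in parallel with the reporter screen: after 16 hr compound exposure at 37C and a 2 hr LiveBLAzer step, CellTiter-Glo is added to the same ER-beta-UAS-bla HEK293T wells and luminescence read after 30 min.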

[9] = qHTS assay to identify small molecule antagonists of the estrogen receptor beta (ER-beta) signaling pathway - cell viability counter screen (AID 1259382); further: series mostly up to about 92 µM; nearly all actives have a fitted effect of over 55% in size
Summary of the method: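 Cytotoxicity counter screen multiplexed with the beta-lactamase antagonist assay: GripTite HEK293T ER-beta-bla cells were treated 16 hr with test chemicals in the presence of 1nM 17-beta-estradiol, and viability was measured by CellTiter-Glo.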

[10] = target: Estrogen receptor (Homo sapiens) (UniProt P03372); experiment: qHTS assay to identify small molecule agonists of the estrogen receptor alpha (ER-alpha) signaling pathway in the presence of an antagonist (AID 1259383; calls by dose curve; further: top concentration of the series differs between compounds; nearly all actives have a fitted effect of over 15% in size)
Summary of the method: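 Agonist-mode confirmation in the presence of the ER antagonist ICI-182,780 at 10.0nM final. Breast-derived VM7Luc4E2 reporter cells were exposed to compounds for 22hr, and ERE-driven luciferase was quantified by luminescence.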

[11] = qHTS assay to identify small molecule agonists or antagonists of the thyroid stimulating hormone receptor (TSHR) signaling pathway - wild type cell line counter screen (AID 1259384; calls by dose curve)
Summary of the method: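 Wild-type Hek293 cells, 800/well, 18 h at 37C, then compound with Ro20-1724 for 30 min RT. cAMP by HTRF (cAMP-d2/anti-cAMP cryptate), 1 h RT, fluorescence read. 15 concentrations, triplicates.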

[12] = target: Thyrotropin receptor (Homo sapiens) (UniProt P16473); experiment: qHTS assay to identify small molecule antagonists of the thyroid stimulating hormone receptor (TSHR) signaling pathway (AID 1259385; calls by dose curve; further: nearly all actives have a fitted effect of over 20% in size)
Sequence of Thyrotropin receptor (Homo sapiens) (P16473 whole entry, looked up): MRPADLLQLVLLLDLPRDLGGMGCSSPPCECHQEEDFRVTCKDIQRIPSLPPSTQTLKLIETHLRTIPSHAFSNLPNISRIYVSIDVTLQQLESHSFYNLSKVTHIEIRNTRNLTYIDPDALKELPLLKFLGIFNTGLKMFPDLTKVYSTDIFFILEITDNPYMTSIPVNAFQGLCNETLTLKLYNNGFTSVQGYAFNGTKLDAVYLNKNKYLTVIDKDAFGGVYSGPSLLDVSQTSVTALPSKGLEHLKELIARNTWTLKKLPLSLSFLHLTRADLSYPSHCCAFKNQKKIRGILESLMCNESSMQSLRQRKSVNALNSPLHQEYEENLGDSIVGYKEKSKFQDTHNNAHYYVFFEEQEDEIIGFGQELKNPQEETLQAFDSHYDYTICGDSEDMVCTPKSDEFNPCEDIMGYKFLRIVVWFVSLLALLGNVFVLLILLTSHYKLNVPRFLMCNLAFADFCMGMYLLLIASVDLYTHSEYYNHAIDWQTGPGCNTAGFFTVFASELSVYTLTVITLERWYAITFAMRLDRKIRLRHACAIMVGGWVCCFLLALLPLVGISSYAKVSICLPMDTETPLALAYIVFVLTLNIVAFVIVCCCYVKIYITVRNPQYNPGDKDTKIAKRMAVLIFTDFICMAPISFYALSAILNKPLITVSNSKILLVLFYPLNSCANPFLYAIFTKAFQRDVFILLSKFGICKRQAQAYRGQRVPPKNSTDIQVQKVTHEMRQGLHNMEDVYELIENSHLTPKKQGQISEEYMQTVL
Summary of the method: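 TSHR-HEK293 cells (800/well) plated 18 h, then compounds with Ro20-1724 and TSH at 1.5 ng/mL final, 30 min at room temperature. cAMP quantified by HTRF (cAMP-d2/anti-cAMP-cryptate, 1 h); 15 concentrations in triplicate.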

[13] = qHTS assay to identify small molecule agonists of the estrogen receptor alpha (ER-alpha) signaling pathway in the presence of an antagonist - cell viability counter screen (AID 1259386);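 further: series mostly up to about 92 µM; cells exposed to compounds for 22 h at 37 °C before the viability read; nearly all actives have a fitted effect of over 30% in size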
Summary of the method: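 Cytotoxicity was measured in parallel with the ERE-luciferase agonist screen, in the same wells. The cells were VM7Luc4E2, which endogenously express ER-alpha, and treatment was with compounds plus 10.0nM ICI-182,780 for 22hr.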

[14] = target: Progesterone receptor (Homo sapiens) (UniProt P06401); experiment: qHTS assay to identify small molecule agonists of the progesterone receptor (PR) signaling pathway (AID 1346784; calls by dose curve; further: nearly all actives have a fitted effect of over 30% in size)
Sequence of Progesterone receptor (Homo sapiens) (P06401 whole entry, looked up): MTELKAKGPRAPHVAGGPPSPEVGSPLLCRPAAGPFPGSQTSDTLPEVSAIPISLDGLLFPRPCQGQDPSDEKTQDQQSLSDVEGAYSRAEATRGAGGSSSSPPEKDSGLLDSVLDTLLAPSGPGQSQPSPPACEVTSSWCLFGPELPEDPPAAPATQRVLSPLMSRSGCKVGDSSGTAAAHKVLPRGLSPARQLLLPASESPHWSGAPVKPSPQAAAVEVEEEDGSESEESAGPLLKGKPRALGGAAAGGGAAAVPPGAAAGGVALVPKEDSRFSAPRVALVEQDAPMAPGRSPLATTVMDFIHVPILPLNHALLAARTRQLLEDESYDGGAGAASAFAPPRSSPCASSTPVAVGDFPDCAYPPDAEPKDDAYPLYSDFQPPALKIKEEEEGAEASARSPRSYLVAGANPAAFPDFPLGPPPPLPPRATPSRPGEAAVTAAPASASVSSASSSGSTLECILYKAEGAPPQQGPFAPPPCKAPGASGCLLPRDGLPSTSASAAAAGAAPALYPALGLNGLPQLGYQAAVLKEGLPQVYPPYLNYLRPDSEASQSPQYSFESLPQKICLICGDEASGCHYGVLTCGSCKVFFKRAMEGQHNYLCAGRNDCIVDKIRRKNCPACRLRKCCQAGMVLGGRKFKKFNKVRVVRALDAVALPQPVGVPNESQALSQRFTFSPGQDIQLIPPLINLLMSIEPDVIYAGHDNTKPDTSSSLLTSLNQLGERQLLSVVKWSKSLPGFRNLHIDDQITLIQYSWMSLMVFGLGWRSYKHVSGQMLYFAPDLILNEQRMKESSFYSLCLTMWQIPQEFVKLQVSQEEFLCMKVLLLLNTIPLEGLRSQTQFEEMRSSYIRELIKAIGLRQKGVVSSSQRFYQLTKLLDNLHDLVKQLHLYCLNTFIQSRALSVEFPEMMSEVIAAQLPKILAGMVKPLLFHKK
Summary of the method: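 The screen uses PR-UAS-bla HEK 293T cells in charcoal-stripped serum (2%). Compounds are applied for 16 hr at 37C after a 6 hr pre-incubation, and reporter activity is detected with a FRET beta-lactamase substrate after 2 hr at room temperature.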

[15] = target: Progesterone receptor (Homo sapiens) (UniProt P06401); experiment: qHTS assay to identify small molecule antagonists of the progesterone receptor (PR) signaling pathway (AID 1346795; active means well fitted inhibition curve with a large enough effect in the signal ratio in the repeat runs, not every such curve was filed as active; the % refers to the signal ratio)
Summary of the method: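 After 6 hr plating at 37C in 2% stripped-serum medium, PR-UAS-bla HEK293T cells got compounds, then 1 nM R5020. Sixteen hours later, LiveBLAzer substrate was applied for 2 hr at room temperature and fluorescence was recorded.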

[16] = qHTS assay to identify small molecule agonists of the sonic hedgehog signaling (Shh) pathway - cell viability counter screen (AID 1259366); further: nearly all actives have a fitted effect of over 50% in size
Summary of the method: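 Stable Gli1-Luc NIH/3T3 clone, 2,000 cells/well. Compound exposure 24hr at 37C. Read-out: CellTiter-Fluor fluorescence.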

[17] = target: Estrogen receptor beta (Homo sapiens) (UniProt Q92731); experiment: qHTS assay to identify small molecule agonists of the estrogen receptor beta (ER-beta) signaling pathway (AID 1259377; active means well fitted activation curve with a large enough effect in the signal ratio in the repeat runs, not every such curve was filed as active; the % refers to the signal ratio)
Sequence of Estrogen receptor beta (Homo sapiens) (Q92731 whole entry, looked up): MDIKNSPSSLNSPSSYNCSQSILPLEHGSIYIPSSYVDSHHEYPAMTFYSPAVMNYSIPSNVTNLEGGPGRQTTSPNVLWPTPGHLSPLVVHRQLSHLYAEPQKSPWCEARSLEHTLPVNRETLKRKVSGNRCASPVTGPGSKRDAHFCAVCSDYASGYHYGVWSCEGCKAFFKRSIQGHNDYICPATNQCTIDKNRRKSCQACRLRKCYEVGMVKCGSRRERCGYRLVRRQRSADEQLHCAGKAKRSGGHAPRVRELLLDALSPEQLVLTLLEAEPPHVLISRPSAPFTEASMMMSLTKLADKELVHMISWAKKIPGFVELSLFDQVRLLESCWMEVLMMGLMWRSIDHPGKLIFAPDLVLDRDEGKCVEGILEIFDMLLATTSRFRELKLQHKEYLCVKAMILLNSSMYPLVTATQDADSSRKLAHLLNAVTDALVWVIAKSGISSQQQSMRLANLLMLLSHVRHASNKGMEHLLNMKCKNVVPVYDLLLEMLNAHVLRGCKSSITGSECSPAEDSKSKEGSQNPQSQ
Summary of the method: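 Measured by fluorescence intensity from a B/G FRET beta-lactamase substrate (2 h, room temperature) in ER-beta-UAS-bla HEK293T cells treated with DMSO-dissolved compounds for 16 hr at 37C and 5% CO2.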

[18] = target: Estrogen receptor beta (Homo sapiens) (UniProt Q92731); experiment: qHTS assay to identify small molecule antagonists of the estrogen receptor beta (ER-beta) signaling pathway (AID 1259378; active means well fitted inhibition curve with a large enough effect in the signal ratio in the repeat runs, not every such curve was filed as active; the % refers to the signal ratio)
Summary of the method: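 ER-beta-UAS-bla HEK293T cells in 2% charcoal-stripped FBS medium treated with compound plus 1nM final 17-beta-estradiol for 16 hr at 37C. Beta-lactamase reporter read by FRET substrate fluorescence after 2 hours at room temperature.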

Measured: Potency

CCCCCCCCCCCCCCCBr
not listed: [15] | [16] | [17] | [18]
inactive: all other assays above

N#CCCNCCC#N
not listed: [11] | [12] | [16] | [17] | [18]
inactive: all other assays above

CC(C)(C)C1CCCCC1O (stereo not drawn)
not listed: [4] | [11] | [17] | [18]
inactive: all other assays above

CCC(=O)OC(C)(C)C1CC=C(C)CC1 (stereo not drawn)
not listed: [16]
inactive: all other assays above
